In the library only some 4.6% were active in any assay of this set; here they are far more common.
TRHR ag: TRH receptor (human) agonism; P34981; TRHR cells, calcium flux fluo-8, FDSS agonist mode; activation, % at 2 µM; actives 0.18% (n = 360,000); note: 0% is about no effect
Target sequence (P34981 whole entry, looked up): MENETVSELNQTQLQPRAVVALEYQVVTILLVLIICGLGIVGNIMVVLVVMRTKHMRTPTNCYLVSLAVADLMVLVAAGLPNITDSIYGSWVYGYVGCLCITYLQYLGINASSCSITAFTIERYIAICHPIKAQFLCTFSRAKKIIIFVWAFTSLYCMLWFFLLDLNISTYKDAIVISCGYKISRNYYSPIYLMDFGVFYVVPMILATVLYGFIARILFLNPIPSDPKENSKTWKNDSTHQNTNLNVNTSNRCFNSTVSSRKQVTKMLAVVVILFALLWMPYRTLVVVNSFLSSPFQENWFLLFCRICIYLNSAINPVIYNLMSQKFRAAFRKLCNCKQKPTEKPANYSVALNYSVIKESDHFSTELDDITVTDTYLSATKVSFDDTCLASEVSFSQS
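Read-out: compound-evoked intracellular calcium rise in TRHR cells, fluo-8 dye, kinetic FDSS fluorescence at 1 s/cycle following a 10-cycle baseline. Cells cultured overnight before dye loading (30 min–1.5 h, RT).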
TRHR enhancer: TRH receptor (human) allosteric enhancement; AID 493056; TRHR cells, fluo-8 calcium fluorescence, EC20 TRH enhancement; actives 0.66% (n = 360,000); enhancement, % at 2 µM; P34981; in the data active = enhancement above about 30%; note: 0% is about no effect
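Enhancer read-out: after compound pinning and an initial kinetic agonist-mode read, an EC20 of TRH (10 nM final) was injected and fluo-8 calcium signal (Ex 480/Em 530) followed at 1 s/cycle for 100 cycles in TRHR-expressing cells.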
D1 ag: activates the human D1 dopamine receptor; P21728; HEK293 T-REx D1 cells, calcium flux, agonist mode; activation, % at 2 µM; actives 1% (n = 360,000); AID 504660; note: 0% is about no effect
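Tetracycline-induced HEK293 TREx D1 cells, force-coupled to calcium signalling, were dye-loaded with a no-wash calcium kit. Compound was pin-added after a 10 s baseline. Fluorescence was read kinetically at 1 cycle/s for 180 s, with calcium rises flagged as agonism.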
D1 antagonist: antagonists of human D1 dopamine receptor; P21728; activity change, negative = inhibition, % at 10 µM; actives 3.2% (n = 360,000); HEK293 TREx D1 cells, calcium flux, dopamine EC80; active compounds read low; in the data active = activity change below about -30%; note: % is set by controls: 0 for no effect and ±100 for the full control effect
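Calcium flux readout: force-coupled, inducible Hek293 Trex D1 line, cells induced overnight at 30 C with tetracycline, dye-loaded 30–90 min at RT. Antagonism scored against EC80 dopamine challenge given 180 s after compound.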
D1 PAM: enhances dopamine response at the human D1 receptor | actives 0.036% (n = 360,000) | P21728 | HEK293 TREx D1 cells, calcium flux, dopamine EC20 potentiation | potentiation, % at 10 µM; in the data active = potentiation above about 30%; note: 0% is about no effect
Numbers without * were called inactive; ! = not active in a repeat. Cut-off read from the data, not from the text of the source, unless noted: active = activation above about 30%; inactive = the rest.

SMILES | TRHR ag | TRHR enhancer | D1 ag | D1 antagonist | D1 PAM
CC1CCCCN1S(=O)(=O)c1ccc2[nH]c(=O)cc(C(=O)NCCc3ccc(Cl)cc3)c2c1 (configuration not stated) | 0 | -2 | 4 | 26 | 1
Fc1ccc(-n2ncc3c(NCCCn4ccnc4)ncnc32)cc1 | 0 | -3 | -1 | -8 | 0
O=C(CSc1nnc(COc2ccc(Cl)cc2)o1)Nc1ccccc1 | 0 | 1 | 4 | -4 | -3
CCOc1ccccc1N(C)C(=O)Cn1cnc2onc(-c3ccc(F)cc3)c2c1=O | 1 | -7 | 3 | -31* | 2
COc1cccc(OCc2nc(-c3ccc(Br)o3)no2)c1 | 0 | 0 | 9 | -9 | 0
Cc1ccc(C)c(NS(=O)(=O)c2cc3c(cc2Cl)NC(=O)CO3)c1 | 0 | 13 | 0 | -17 | 0
COc1ccccc1NC(=O)c1cc(S(=O)(=O)NCc2ccccc2)ccc1F | -3 | -3 | 3 | -1 | -5
Cc1cc(C(C#N)c2ccc(Cl)cc2)c(Cl)cc1NC(=O)c1cc(I)cc(I)c1O (configuration not stated) | 1 | -7 | 13 | -33* | -7
CN(C)c1ccc(CNc2nc(-c3ccccc3)nn2S(C)(=O)=O)cc1 | 0 | 2 | -1 | 9 | -1
Cc1cccc(OCCSc2nnc(-c3cccs3)o2)c1 | -1 | -2 | 44* | -18 | 1
CC(NCCC1(Cc2ccccc2Cl)CCOC(C)(C)C1)c1cccs1 (configuration not stated) | -1 | 5 | 47* | 10 | 8
CN(C)S(=O)(=O)c1ccc(Cl)c(NC(=O)CSc2nnnn2-c2ccc(O)cc2)c1 | -1 | 11 | 15 | -32* | 4
O=S(=O)(c1ccccc1)N1CCC(c2ccncc2)CC1 | 0 | -3 | 4 | 9 | 0
Cc1ccc2nc(N=C(N)N)nc(C)c2c1 | 0 | -9 | 1 | -52* | -9
Cc1ccccc1COC(=O)CCCC1=NS(=O)(=O)c2ccccc2N1 | 2 | -5 | 31* | -1 | -3
CCC(O)(CCN1CCCCC1)c1ccccc1 (configuration not stated) | 0 | -3 | 1 | 16 | 0
CC(=O)N1c2ccc(S(=O)(=O)NCCc3cccc(C)c3)cc2CC1C (configuration not stated) | -1 | -4 | 9 | -15 | -1
c1ccc(-c2nc(N3CCCCCC3)c3ccccc3n2)nc1 | 0 | -4 | -2 | 4 | 3
Cc1ccc(/C=C2/Sc3ccc(C(=O)N4CCN(C)CC4)cc3NC2=O)cc1 | 1 | 29 | 17 | -82* | -24
COc1ccc(N(Cc2cccs2)C(=O)COc2cccc(Cl)c2)cc1 | 2 | -3 | 25 | -7 | -1
O=C(CN1CCCN(S(=O)(=O)c2ccc(Br)cc2)CC1)Nc1ccc2c(c1)OCO2 | 0 | -6 | 0 | -49* | -15
Cc1ccc(C)c(OCCn2cc(C(=O)O)c3ccccc32)c1 | 0 | -4 | 4 | -40* | -11
Cc1ccccc1C(=O)NCC(=O)OC(C(=O)Nc1cc(C(F)(F)F)ccc1Cl)c1ccccc1 (configuration not stated) | 2 | -8 | 13 | -8 | -4
COc1ccc(C(C)=O)cc1COC(=O)c1c(C)noc1C | 0 | -1 | 0 | -44* | -5
O=C(Nc1nnc(S(=O)(=O)N2CCCCCC2)s1)c1ccc(Cl)cc1 | 1 | 37*! | 8 | 4 | 8
SMILES | TRHR ag | TRHR enhancer | D1 ag | D1 antagonist | D1 PAM
Cc1cccc(NC(=O)c2ccc(CN3CCN(Cc4ccccc4)CC3)cc2)c1 | 1 | 0 | 14 | -37* | -9
Cc1ccc(N2C(=O)CC(N3CCN(c4ccccn4)CC3)C2=O)cc1 (configuration not stated) | 0 | 2 | 0 | -1 | 3
N#Cc1cc(N)ccc1Sc1ccccc1 | 0 | 0 | 5 | -10 | -4
O=c1oc2ccc(F)cc2cc1-c1nc(-c2cccs2)no1 | 1 | 4 | 1 | -1 | -3
Cc1cccc(-c2nc(C)c(CCNC(=O)C(=O)Nc3ccccc3C#N)s2)c1 | 0 | -3 | 5 | 10 | -4
CC(=O)Nc1ccc(S(=O)(=O)N2CCN(c3cc(C)ccc3C)CC2)cc1 | 0 | 3 | 2 | 7 | 0
CCCc1cc(=O)oc2cc(C)cc(OCC(=O)N3CCC(C(=O)O)CC3)c12 | 0 | 2 | 1 | -64* | -3
COCCn1c(SCC(=O)Nc2ccc(C(F)(F)F)cc2)nc2c([nH]c3ccccc32)c1=O | 0 | -5 | 0 | 14 | 1
O=C(COc1cccc(Cl)c1)Nc1ccc(N2CCOCC2)cc1 | 0 | 7 | 1 | -37* | -10
O=c1c2cc(NC(=S)NC3CCCC3)ccc2nc2n1CCCCC2 | 0 | 4 | 2 | 13 | -5
CCOc1ccccc1C(=O)NC1CCN(Cc2ccccc2)CC1 | 0 | -3 | 0 | -31* | 0
COc1cccc(C(=O)Nc2c3c(nn2-c2ccc(C)cc2C)CS(=O)(=O)C3)c1OC | -1 | -5 | -4 | -28 | 2
O=C(O)CC1Sc2ccccc2NC1=O (configuration not stated) | 0 | 2 | 2 | -15 | 4
COC(=O)C1=C(C)N(Cc2ccc(OC)cc2)C(=O)/C1=C\c1ccco1 | 0 | -4 | 2 | -34* | -10
CCOc1ccc(CNC(=O)C2CCCN(c3nc4c(C)cc(C)cc4s3)C2)cc1 (configuration not stated) | 0 | 1 | 1 | -21 | -6
COc1cccc(Cn2nnc(C(=O)NCc3ccc(F)cc3)c2N)c1 | 0 | 4 | 1 | -50* | -6
COc1ccccc1NC(=O)C(Cc1ccccc1)NS(=O)(=O)c1ccc2c(c1)c(=O)n(C)c(=O)n2C (configuration not stated) | 2 | 14 | 6 | -3 | 0
CCC(C)(C)c1ccc(OCCCC[n+]2ccc(C)cc2)c(C(C)(C)CC)c1 | -2 | 4 | 127* | -25 | -8
COc1ccc(CCNC(=O)c2nc(SCc3ccccc3F)ncc2Cl)cc1OC | 4 | -3 | 33* | -3 | 3
CCOC(=O)CCc1c(C)c2ccc(OC(C)C(=O)OCC)c(C)c2oc1=O (configuration not stated) | -1 | 12 | 18 | -41* | -12
Cc1ccc2onc(CC(=O)Nc3cccc(C(F)(F)F)c3)c2c1 | 1 | -19 | 0 | -75* | -6
CC(C)CCNC(=O)CCCn1c(=O)c2cccn2c2ccccc21 | 0 | 12 | 7 | -37* | -4
COc1ccc(/C=N/Nc2ncnc3sc(C)c(C)c23)cc1 | 1 | 15 | 2 | -9 | -5
